The values below come from PubChem BioAssay (Tox21).

Results filed as inconclusive are left out. Where a call stands in place of a potency, no number is given. Values without a mark were called inactive. Activity calls are given as the source filed them. Calls come from the whole dose curve; as a rule, active = well fitted cell-killing curve with a large enough effect in the repeat runs; inconclusive = weak or mixed curves, or effect the other way; inactive = flat fitted curve, though single readings scatter.

Assay [1] in a line: cAMP Responsive Elements (CRE) small molecule antagonists, cell-based qHTS assay: qHTS cell viability counter screen (AID 2060913). Note: nearly all actives have a fitted effect of over 40% in size. Note: potency is the fitted concentration of half-maximal effect. A digest of the protocol:
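CRE-bla HEK293T cells were seeded in assay medium with 10% dialyzed FBS, incubated 18 hrs at 37 C, then exposed to compounds plus 0.25 uM final NKH477 for 3 hrs. Viability was read by CellTiter-Glo luminescence after 30 min, in the same wells.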
On the technique in general: Quantitative high-throughput screening tests each substance at several concentrations.

Assay [2] can be described thus: cAMP Responsive Elements (CRE) small molecule agonists, cell-based qHTS assay: qHTS cell viability counter screen (AID 2060914). Note: nearly all actives have a fitted effect of over 50% in size. A digest of the protocol: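 Cytotoxicity was measured as ATP luminescence (CellTiter-Glo, 30 min at room temperature) in the same wells as the CRE-bla FRET read-out. HEK293T CRE-bla cells had 3 h compound exposure at 37C/5% CO2.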

Regarding `CCc1cc(C)cc(CC)c1-c1c(OC(=O)C(C)(C)C)n2n(c1=O)CCOCC2`, the Potency result in assay [1] and in assay [2] was “inactive” each time.
`Nc1ccc(N=Nc2ccccc2)cc1`: the Potency entry in assay [1] and in assay [2] was “inactive” throughout.
On to `CC(=O)NNc1ccccc1`, for which the Potency entry in assay [1] and in assay [2] was “inactive” throughout.
With `O=C1C(=O)c2cccc3cccc1c23`, the Potency entry in assay [1] and in assay [2] was “inactive” each time.
Regarding `O=[N+]([O-])c1ccc(Cl)cc1`, the Potency result in assay [1] and in assay [2] was “inactive” in each case.
For the compound `CNC(=O)N(C)c1nnc(C(C)(C)C)s1`, the Potency result in assay [1] and in assay [2] was “inactive” each time.
`CCNC(=O)NC(=O)/C(C#N)=N/OC`: the Potency entry in assay [1] and in assay [2] was “inactive” in each case.
In the case of `COP(=S)(OC)Oc1ccc(S(N)(=O)=O)cc1`, the Potency entry in assay [1] and in assay [2] was “inactive” each time.
Take `CCC1(CC)C(=O)N=C(O)NC1=O`: the Potency result in assay [1] and in assay [2] was “inactive” throughout.
Turning to `O=C(O)c1nc(Cl)ccc1Cl`, the Potency entry in assay [1] and in assay [2] was “inactive” in each case.
Regarding `CCCSC(=O)N(CCC)CCC`, the Potency result in assay [1] and in assay [2] was “inactive” each time.
As for `OP(O)c1ccccc1`, the Potency entry in assay [1] and in assay [2] was “inactive” in each case.
On to `O=C(O)C1(c2ccc3c(c2)OC[C@H](Cc2ccc(-c4ccccc4)cc2)[C@H]3O)CCCC1`, for which the Potency result in assay [1] and in assay [2] was “inactive” throughout.
Consider `COc1cccc(C(=O)CCN[C@@H](C)[C@H](O)c2ccccc2)c1`, for which the Potency result in assay [1] and in assay [2] was “inactive” each time.
For `CCCCCCCCC(=O)NCc1ccc(O)c(OC)c1`, the Potency entry in assay [1] and in assay [2] was “inactive” in each case.
Consider `Clc1nc(Cl)nc(Cl)n1`, for which the Potency entry in assay [1] and in assay [2] was “inactive” each time.
For `CC1Sc2c(C(=O)O)c(=O)c3cc(F)c(N4CCNCC4)cc3n21` (stereo not drawn), the Potency entry in assay [1] and in assay [2] was “inactive” throughout.
With `CCCCc1c(C)nc(NCC)[nH]c1=O`, the Potency result in assay [1] and in assay [2] was “inactive” throughout.
Regarding `CC(O)C#N` (stereo not drawn), the Potency result in assay [1] and in assay [2] was “inactive” each time.
Turning to `BrCCCCBr`, the Potency entry in assay [1] and in assay [2] was “inactive” throughout.
Regarding `C#CCOC(=O)/C=C(C)/C=C/CC(C)CCCC(C)C` (stereo not drawn), the Potency entry in assay [1] and in assay [2] was “inactive” in each case.
With `ClCCBr`, the Potency entry in assay [1] and in assay [2] was “inactive” each time.
`CC(C)(c1ccccc1)c1ccc(O)cc1`: the Potency entry in assay [1] and in assay [2] was “inactive” in each case.
Consider `Cc1ccc2c(c1N)C(=O)c1ccccc1C2=O`, for which the Potency entry in assay [1] and in assay [2] was “inactive” each time.
As to `OCCCl`, the Potency entry in assay [1] and in assay [2] was “inactive” throughout.
Consider `COc1cc(CC(C)N)c(OC)cc1Br` (stereo not drawn), for which the Potency result in assay [1] and in assay [2] was “inactive” throughout.
As to `Brc1c(Br)c(Br)c(Oc2c(Br)c(Br)c(Br)c(Br)c2Br)c(Br)c1Br`, in assay [1], the viability change, negative = cytotoxic was -10% [at 18.9 µM]. For the same compound, the activity change, negative = cytotoxicity in assay [2] is 4.51% [at 18.9 µM].
Turning to `O=[N+]([O-])c1cccc(O)c1`, the Potency result in assay [1] and in assay [2] was “inactive” each time.
`Cc1ccc(N=CN(C)C=Nc2ccc(C)cc2C)c(C)c1`: the Potency entry in assay [1] and in assay [2] was “inactive” in each case.
`C1CCNCC1`: the Potency entry in assay [1] and in assay [2] was “inactive” throughout.
`CC(=O)[O-].CC(=O)[O-].O.O.[Cd+2]`: the Potency in assay [1] is 53.7 µM (active). For the same compound, the Potency result in assay [2] was “inactive”.
The like results for `CNC(=O)O/N=C(\C)SC` were, in that order, “inactive” and “inactive”.
The like results for `CC(C)=CCOc1c2occc2cc2ccc(=O)oc12` were, in that order, “inactive” and “inactive”.
Turning to `CCCCCCCCCCCC#N`, the Potency result in assay [1] and in assay [2] was “inactive” each time.
`COC(=O)c1ccccc1S(=O)(=O)NC(=O)N(C)c1nc(C)nc(OC)n1`: the Potency entry in assay [1] and in assay [2] was “inactive” in each case.
In the case of `CCOP(=S)(OCC)SCSc1ccc(Cl)cc1`, the Potency entry in assay [1] and in assay [2] was “inactive” in each case.
With `CCCCCCCCCC(CC)c1ccc(S(=O)(=O)O)cc1` (stereo not drawn), the Potency entry in assay [1] and in assay [2] was “inactive” in each case.
For `C[C@H]1[C@H](c2ccc(Cl)cc2)SC(=O)N1C(=O)NC1CCCCC1`, the Potency result in assay [1] and in assay [2] was “inactive” throughout.
Regarding `Cc1ccccc1O`, the Potency entry in assay [1] and in assay [2] was “inactive” in each case.
With `O=C=Nc1ccc(Cl)cc1`, the Potency entry in assay [1] and in assay [2] was “inactive” throughout.
As for `CCCCCCCCCl`, the Potency result in assay [1] and in assay [2] was “inactive” each time.
As to `Oc1ccc(C(=C(Cl)Cl)c2ccc(O)cc2)cc1`, the Potency entry in assay [1] and in assay [2] was “inactive” throughout.
For `COc1cc(OC)nc(Sc2cccc(Cl)c2C(=O)O)n1`, the Potency result in assay [1] and in assay [2] was “inactive” throughout.
As for `CC(C)c1c(CN(C)C(C)Cc2ccccc2)n(C)n(-c2ccccc2)c1=O` (stereo not drawn), the Potency result in assay [1] and in assay [2] was “inactive” throughout.
As for `CC(C)Nc1ccc(Nc2ccccc2)cc1`, the Potency in assay [1] is 50.8 µM (active). Moreover, the Potency result in assay [2] is “inactive”.
As to `N#CCCC(Br)(C#N)CBr` (stereo not drawn), the Potency result in assay [1] and in assay [2] was “inactive” in each case.
For `CC(C#N)CCC#N` (stereo not drawn), the Potency result in assay [1] and in assay [2] was “inactive” each time.
Consider `CN(C)c1ccc(C(=O)c2ccc(N(C)C)cc2)cc1`, for which the Potency result in assay [1] and in assay [2] was “inactive” throughout.
Regarding `ClCc1ccc(Cl)cc1Cl`, the Potency entry in assay [1] and in assay [2] was “inactive” throughout.
